Compound activity from PubChem.
This is a sample that favours compounds with a hit; in the whole collection about 3.1% have one here.
A549 tox: Nrf2 qHTS screen for inhibitors: counterscreen for cytotoxicity | A549 ARE-Fluc cells, CellTiter-Fluor viability, 18-24 h | Potency, µM (doses to about 46 µM), inactives show at the top dose activity change, negative = cytotoxicity, hits mostly inhibitors | 390,000 compounds, 0.16% hits; also: % is scaled to controls: 0 for no effect and ±100 for the full control effect
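A549 ARE-Fluc cells in 5% FBS OPTI-MEM, 5000 cells/well, rested 2 h then exposed to compounds in concentration-response for 18-24 h at 37 °C. Viability by CellTiter-Fluor fluorescence (Ex 405/Em 525) after 30 min; luciferase luminescence (BugLite, 15 min, RT) read afterwards.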
TrxR1 inh: qHTS Assay for Inhibitors of Mammalian Selenoprotein Thioredoxin Reductase 1 (TrxR1): qHTS; Thioredoxin reductase 1, cytoplasmic (Rattus norvegicus), O89049; recombinant rTrxR1, NADPH fluorescence consumption, selenite substrate; Potency, µM (series often up to 114 µM), without a hit: top-dose activity change, negative = inhibition, actives largely listed as inhibitors; 390,000 compounds, 1% hits; also: % is scaled to controls: 0 for no effect and ±100 for the full control effect; nearly all actives have a fitted effect of over 65% in size
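Rat TrxR1 (90 nM in the dispensed reagent) was pre-reduced with 400 uM NADPH for 5 min at room temperature, then incubated with compound for 15 min. After 400 uM selenite was added, NADPH fluorescence (Ex 340/Em 450 nm) was followed for 8 min.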
Nrf2 block: Nrf2 qHTS screen for inhibitors | A549 ARE-Fluc reporter, luciferase luminescence, 18-24 h | Potency, µM (top dose mostly 46 µM), inactives show top-dose activity change, negative = inhibition, most hits filed as inhibitors | 360,000 compounds, 2.1% hits | AID 504444, 2011; also: % is scaled to controls: 0 for no effect and ±100 for the full control effect; nearly all actives have a fitted effect of over 60% in size
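A549 ARE_Fluc cells (5000/well, 5% FBS OPTI-MEM) pre-incubated 2 h, then treated with compounds 18-24 h at 37C/5% CO2 in concentration-response. CellTiter-Fluor viability read first; BugLite luciferase luminescence after 15 min at room temperature gives Nrf2 activity.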
TrxR1 substrate: qHTS Assay for Substrates of Mammalian Selenoprotein Thioredoxin Reductase 1 (TrxR1): qHTS. Potency, µM (doses to about 114 µM), inactives show top-dose activity change, negative = substrate turnover. 390,000 compounds, 0.01% hits. purified TrxR1 substrate turnover, NADPH consumption readout. Thioredoxin reductase 1, cytoplasmic (Rattus norvegicus), O89049. AID 588456, 2011; also: % is scaled to controls: 0 for no effect and ±100 for the full control effect; nearly all actives have a fitted effect of over 50% in size
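Rat TrxR1, dispensed at 90 nM, was prereduced with 400 uM NADPH (final) for 5 min at ~22 deg C, then incubated with compound 15 min before 400 uM selenite. A first-read NADPH fluorescence drop versus no-compound background flagged substrates.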
mIDH1 inhibitor: qHTS for Inhibitors of mutant isocitrate dehydrogenase 1 (IDH1): qHTS; Isocitrate dehydrogenase [NADP] cytoplasmic (Homo sapiens), O75874; IDH1-R132H enzyme, NADPH consumption, diaphorase/resazurin fluorescence; Potency, µM (titrated, usually from 76.6 µM), for the others: top-dose activity change, negative = inhibition, hits mostly inhibitors; 390,000 compounds, 0.093% hits; AID 602179, 2012; also: % is scaled to controls: 0 for no effect and ±100 for the full control effect; nearly all actives have a fitted effect of over 65% in size
Target sequence (O75874 whole entry R132H, stated change not applied): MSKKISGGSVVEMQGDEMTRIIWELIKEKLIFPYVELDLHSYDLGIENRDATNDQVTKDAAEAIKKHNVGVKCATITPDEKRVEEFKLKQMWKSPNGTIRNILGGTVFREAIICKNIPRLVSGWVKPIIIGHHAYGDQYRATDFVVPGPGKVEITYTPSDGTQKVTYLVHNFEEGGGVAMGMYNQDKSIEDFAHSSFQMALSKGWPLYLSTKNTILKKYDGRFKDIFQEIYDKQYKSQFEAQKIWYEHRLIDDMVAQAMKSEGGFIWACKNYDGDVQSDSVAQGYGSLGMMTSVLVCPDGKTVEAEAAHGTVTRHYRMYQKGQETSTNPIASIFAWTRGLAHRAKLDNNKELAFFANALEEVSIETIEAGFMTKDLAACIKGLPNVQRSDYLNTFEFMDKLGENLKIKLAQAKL
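IDH1-R132H (0.5 ug/mL dispensed) in pH 7.5 Tris buffer was preincubated 30 min with compound, then given a substrate mix of 0.016 mM NADPH and 2 mM alpha-KG for 80 min at room temperature; remaining NADPH was read by diaphorase/resazurin fluorescence.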
Mito fusion yeast: qHTS Assay for Small Molecule Inhibitors of Mitochondrial Division or Activators of Mitochondrial Fusion; S. cerevisiae fusion-defective mutant growth rescue, CellTiterGlo 48 h; Potency, µM (highest dose often 46.1 µM), for inactives: at the highest dose growth rescue (activation), hits mostly activators; 320,000 compounds, 0.23% hits; AID 485298, 2010; also: % of control where 0% means no effect; nearly all actives have a fitted effect of over 45% in size
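Read-out: ATP-based luminescence (CellTiterGlo, 10 min ambient) reporting growth of fusion-defective ts yeast after 48 hours at 37C on glycerol/ethanol YPEG medium in the presence of compound.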
Active calls of the source: *; ! = a repeat was not active; [ ] = another dose, or the depositor's remark. Calls follow the shape of the dose curve; as a rule, active = well fitted curve in the direction sought with a large enough effect; inconclusive = small, poorly fitted or top-dose-only effect, or another doubt; inactive = no such curve, though single readings can be large; an effect the other way counts as inactive or inconclusive. Potency is read from the fitted curve at half-maximal effect.

Screening CCOC(=O)c1c(NC(C)=O)c2c3c(sc2n1Cc1nc(-c2ccccc2OCC)oc1C)CCCC3 returned A549 tox -6.3%, TrxR1 inh 2.5%, Nrf2 block -2.2% and TrxR1 substrate -4.3%.
For COc1ccc(CCn2c3c(c(=O)[nH]c2=S)CN(Cc2ccccc2)CN3)cc1OC the results were A549 tox 3.9%, TrxR1 inh inconclusive, Nrf2 block inconclusive and TrxR1 substrate -7.1%.
CCOC(=O)c1c(C)[nH]c(C(=O)N2CCc3cc(OC)c(OC)cc3C2)c1C was read as A549 tox inconclusive, TrxR1 inh inconclusive, Nrf2 block 23.1µM*, TrxR1 substrate -17.3%, mIDH1 inhibitor -5.9% and Mito fusion yeast -1.0%.
Screening COc1ccc(-c2cc3nccc(-c4cc(Cl)c(C)cc4O)n3n2)cc1 returned A549 tox -5.3%, TrxR1 inh 14.1%, Nrf2 block -8.5%, TrxR1 substrate 13.2% and mIDH1 inhibitor -5.0%.
COc1ccccc1CNC(=O)c1cnn(-c2ccc(F)cc2F)c1C1CCN(C(=O)OC(C)(C)C)CC1 was read as A549 tox -14.9%, TrxR1 inh 11.8%, Nrf2 block inconclusive, TrxR1 substrate -1.9% and mIDH1 inhibitor -2.3%.
`COc1ccc(CNC(=O)CN2C(=O)C(c3ccccc3)Oc3cccnc32)cc1` (stereo not drawn) gave A549 tox inconclusive, TrxR1 inh 3.2%[57.1 µM], Nrf2 block 23.1µM*, TrxR1 substrate -1.6%[57.1 µM], mIDH1 inhibitor -9.7% and Mito fusion yeast 0.2%.
COc1ccccc1N1C(=O)C2C(c3ccccc3F)NN(C(=O)c3ccc(C)cc3)C2C1=O (stereo not drawn) was read as A549 tox 16.6%, TrxR1 inh 50.1µM*, Nrf2 block 11.9%, TrxR1 substrate -1.5%, mIDH1 inhibitor -11.2% and Mito fusion yeast -2.8%.
Screening Cc1ccsc1CN(C)c1ncnc2ccc(-c3ccc4c(c3)OCO4)cc12 returned A549 tox 7.6% and Nrf2 block 0.0%.
Cc1ccc(NC(=O)Cc2ccc(-n3c(C)nc4cccnc43)cc2)c(Cl)c1 was read as A549 tox -11.2%, TrxR1 inh 3.0%, Nrf2 block 20.6µM*, TrxR1 substrate 3.3% and mIDH1 inhibitor -3.2%.
CC(=O)c1ccc(N2CCC(c3cc(-c4ccc(Cl)cc4Cl)n[nH]3)CC2)c([N+](=O)[O-])c1 was read as A549 tox inconclusive, TrxR1 inh 7.3%[57.1 µM], Nrf2 block 16.4µM*, TrxR1 substrate -5.3%[57.1 µM], mIDH1 inhibitor 0.7% and Mito fusion yeast -12.3%.
`CCOc1cccc(NC(=O)C2CC(=O)N(C)C(=Nc3cccc(OC)c3)S2)c1` (stereo not drawn) gave A549 tox 4.3%, TrxR1 inh -14.6%, Nrf2 block -15.1%, TrxR1 substrate -13.1% and mIDH1 inhibitor -12.5%.
COc1cc([N+](=O)[O-])cc(/C=C2/SC(=S)N(Cc3ccccc3)C2=O)c1O was read as A549 tox 2.9%, TrxR1 inh -15.4%[2.29 µM], Nrf2 block 20.6µM*, TrxR1 substrate -0.8%[57.1 µM], mIDH1 inhibitor -5.8% and Mito fusion yeast -6.6%.
`CC(C)(C)OC(=O)N1CC23CC(c4ccc(F)cc4)C(CC2S1(=O)=O)O3` (stereo not drawn) gave A549 tox -0.3%, TrxR1 inh 6.6%, Nrf2 block 13.6% and TrxR1 substrate -4.0%.
Screening CCc1ccc(Oc2c(C(F)(F)F)oc3c(CN4CCC(C)CC4)c(O)ccc3c2=O)cc1 returned A549 tox -4.6%, TrxR1 inh 22.0%, Nrf2 block 9.9%, TrxR1 substrate -3.1% and mIDH1 inhibitor -6.9%.
`COC(=O)C1=C(C)N(c2ccc(F)c(Cl)c2)C(=O)C1` gave A549 tox 0.0%, TrxR1 inh 14.1µM*, Nrf2 block -30.3%, TrxR1 substrate 6.9%, mIDH1 inhibitor 2.7% and Mito fusion yeast -10.7%.
For N#CC(C#N)=Cc1ccc(NC(=O)c2ccc(Br)cc2)cc1 the results were A549 tox 3.1%, TrxR1 inh 12.6µM*, Nrf2 block 16.4%, TrxR1 substrate 4.0%, mIDH1 inhibitor 13.2% and Mito fusion yeast 3.6%.
For Cc1cccc(-c2noc(CCC(=O)NC3CCCCC3)n2)c1 the results were A549 tox -2.5%, TrxR1 inh 21.4%, Nrf2 block -9.2%, TrxR1 substrate -0.1%, mIDH1 inhibitor 0.0% and Mito fusion yeast -5.7%.
Screening CCN(CC)C(=O)c1sc(NC(=O)C(C)Sc2nc(-c3ccccc3)cc(C(F)(F)F)n2)c(C(=O)OC)c1C (stereo not drawn) returned A549 tox -12.2%, TrxR1 inh 10.1%, Nrf2 block inconclusive, TrxR1 substrate -1.8% and mIDH1 inhibitor -3.3%.
`Cc1cc2c(s1)c(/C=N/O)c(C(=O)NCc1ccccc1F)n2C` gave A549 tox 13.7% and Nrf2 block 2.9%.
`CCC(=O)Nc1nnc(S(=O)(=O)N(C)Cc2ccco2)s1` gave A549 tox 0.0%, TrxR1 inh inconclusive, Nrf2 block -1.8%, TrxR1 substrate -5.3%, mIDH1 inhibitor -12.1% and Mito fusion yeast 5.6%.
COc1cccc(N(Cc2nnc3n2CCCCC3)C(=O)Nc2cccc(Cl)c2)c1 was read as A549 tox 4.3%, TrxR1 inh 4.4%[57.1 µM], TrxR1 substrate -2.8%[57.1 µM] and mIDH1 inhibitor 2.0%.
`COc1ccc(NC(=O)CSc2nnc(-c3ccco3)c(-c3ccco3)n2)cc1OC` gave A549 tox 4.7%, TrxR1 inh inconclusive, Nrf2 block -25.0%, TrxR1 substrate 13.7%[0.457 µM], mIDH1 inhibitor 6.4% and Mito fusion yeast -6.2%.
For CCn1c(SCC(=O)N/N=C/C=C\c2ccccc2[N+](=O)[O-])nnc1-c1ccccc1 the results were A549 tox -17.1%, TrxR1 inh -1.3%[57.1 µM], Nrf2 block 16.4µM*, TrxR1 substrate 0.3%[57.1 µM], mIDH1 inhibitor -0.6% and Mito fusion yeast 0.8%.
`O=C(/C=C/c1ccco1)Nc1ccc2c(c1)OCO2` gave A549 tox -3.3%, TrxR1 inh 70.8µM*, Nrf2 block inconclusive, TrxR1 substrate -13.2%, mIDH1 inhibitor 9.1% and Mito fusion yeast 1.3%.
For Cc1cccc(N2CCN(C(=O)CCS(=O)(=O)c3ccc4c(c3)NC(=O)CO4)CC2)c1C the results were A549 tox -5.1%, TrxR1 inh -0.7%[57.1 µM], Nrf2 block 14.6µM*, TrxR1 substrate 2.5%[57.1 µM], mIDH1 inhibitor -1.7% and Mito fusion yeast -4.7%.
